High-throughput results from PubChem.
PMP22 txn prim – modulates PMP22 transcription in S16 Schwann cells. actives 2% (n = 43,000). S16 Pmp22-F2sN Schwann cells, FLuc/NLuc coincidence luminescence, 24 h. Potency, µM (doses to about 57.5 µM), without a hit: top-dose activity change, negative = inhibition, hits mostly inhibitors; active = clear falling dose curves in both reporters; inconclusive = both reporters move, but less clearly or upward; inactive = either reporter flat; the % is the NLuc reporter signal
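S16 Schwann cells carrying FLuc/NLuc coincidence reporter in the Pmp22 3' UTR treated with compound 24 h at 37C; FLuc then NLuc luminescence read sequentially by dual-luciferase reagents.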
OvCa metastasis – blocks SKOV3ip1 adhesion and invasion in omental model. SKOV3ip1-GFP adhesion/invasion on 3D omental model, fluorescence. Potency, µM (series often up to 45.8 µM), for the others: at the highest dose activity change, negative = inhibition, most hits filed as inhibitors. actives 0.1% (n = 46,000). AID 1963576;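 note: plate controls were DMSO wells for no effect and tomatine positive control wells for full effect; nearly all actives have a fitted effect of over 65% in size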
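Adhesion/invasion was scored as fixed GFP-labeled SKOV3ip1 cell counts (488/509 nm), normalized to DMSO and tomatine controls. Cancer cells in serum-free medium, with four compound doses (0.36-46 umol/L), sat 2 hr at RT then 16 hr at 37 C on a 48 hr fibroblast/mesothelial/ECM culture.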
S16 F2sN tox – S16 Schwann cell cytotoxicity; S16 Pmp22-F2sN Schwann cells (luciferase reporters placed in the Pmp22 gene) viability, CellTiter-Glo, 24 h; Potency, µM (series often up to 57.5 µM), inactives show at the top dose activity change, negative = cytotoxicity, hits mostly cytotoxic; actives 0.48% (n = 43,000); AID 1508642; note: nearly all actives have a fitted effect of over 65% in size
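Luminescence from CellTiter-Glo, read by CCD camera after a 15 min room-temperature incubation, served as the viability signal. Reporter Schwann cells (S16 Pmp22-F2sN) had been treated with pin-transferred compounds for 24 h at 37C.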
pS6 MEF inh – inhibitors of mTORC1 signaling in Tsc2-/- p53-/- MEF cells. actives 0.78% (n = 44,000). Tsc2-/- p53-/- MEF, phospho-rpS6 immunofluorescence/PI, 24 h. Potency, µM (doses to about 38.3 µM), for inactives: at the highest dose activity change, negative = inhibition, actives largely listed as inhibitors;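 note: plate controls were DMSO for no effect and rapamycin for full effect; nearly all actives have a fitted effect of over 50% in size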
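Tsc2-/-, p53-/- MEFs (empty-vector stable line) in DMEM + 10% FBS were treated with compounds 24 h at 37 degree Celsius, fixed, and immunostained for phospho-rpS6 (Alexa-488) with propidium iodide counterstain. Laser-scanning cytometry gave % positive cells, normalized against 7.5 nM rapamycin and DMSO.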
p53null 32C tox – selectivity test: cytotoxicity in p53 null cells, permissive temperature | Potency, µM (highest dose often 46.1 µM), for inactives: at the highest dose activity change, negative = cytotoxicity, actives largely listed as cytotoxic | H1299-neo p53 null cells, ATP luminescence, 24 h, 32C | actives 0.62% (n = 55,000);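 note: 0% = DMSO only and -100% = full killing by 100 µM tamoxifen; nearly all actives have a fitted effect of over 55% in size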
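H1299-neo, 600 cells/well; overnight 37C; cpd up to 46 uM, 24 h at 32C; ATPlite luminescence after 20 min RT; normalized to DMSO (0%) and tamoxifen 100 uM (100% kill); Hill-fit AC50.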
p53null 39C tox – kills p53 null cells at the nonpermissive temperature; H1299 p53-null (neo) cells, 39C, ATPlite viability, 24 h; Potency, µM (series often up to 46.1 µM), inactives show top-dose activity, negative = cell killing, usual class: cytotoxic; actives 0.97% (n = 55,000);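 note: 0% = DMSO only and -100% = full killing by 100 µM tamoxifen; nearly all actives have a fitted effect of over 50% in size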
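Cells seeded at 600/well, 37C overnight. Compound added (up to 46 uM), plates shifted to 39C for 24 hr. ATPlite added, luminescence read after 20 min at room temperature.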
Starred values were filed as active, the others as inactive; i = inactive; ? = inconclusive; . = no result given; [ ] = dose if it differs, or a comment. Rows were chosen to be rich in hits. Some 3.1% of all compounds tested hit in one or more screens of this group. Unless noted, calls come from the whole dose curve; as a rule, active = well fitted curve in the direction sought with a large enough effect; inconclusive = small, poorly fitted or top-dose-only effect, or another doubt; inactive = no such curve, though single readings can be large; an effect the other way counts as inactive or inconclusive. Unless noted, % is set by controls: 0 for no effect and ±100 for the full control effect; potency is the fitted concentration of half-maximal effect.

SMILES	PMP22 txn prim	OvCa metastasis	S16 F2sN tox	pS6 MEF inh	p53null 32C tox	p53null 39C tox
CCCCNC(=O)c1cc(-c2ccc(OC)cc2)nc2n[nH]c(-c3cccc([N+](=O)[O-])c3)c12	?	-4%	16µM*	-5%	1%	15%
CCNC(=O)C1CCCN(c2nnc(C)c3c(C)n(-c4ccc(C)cc4)nc23)C1 (centres undefined)	-29%	-18%	-12%	-3%	2%	-18%
NC(=O)c1cccc2cn(-c3ccc([C@@H]4CCCNC4)cc3)nc12	.	-9%	.	.	.	.
COc1ccc(NC(=O)Cn2c(=O)c3cccn3c3ccccc32)cc1	7%	13%	5%	-19%	6%	68%
Cc1ccccc1C(C(=O)NC1CCCC1)N(C(=O)Cn1cnc2ccccc21)c1cccc(F)c1 (centres undefined)	.	-10%	.	.	.	.
Cc1ccc(Cl)cc1NC(=O)C1CCN(c2nnc(C)c3c(C)n(-c4ccccc4)nc23)CC1	?	i	2%	0%	?	13µM*
CN(C)C(=O)[C@H](O)[C@H](Cc1ccccc1)NC(=O)c1cc2cc(Cl)ccc2[nH]1	.	10%	.	.	.	.
CNC1CCC(N(Cc2cccc(-c3ccncc3)c2)C(=O)c2sc3c(F)ccc(F)c3c2Cl)CC1 (centres undefined)	.	-4%	.	.	.	.
CCCCC(CC)CNC(=O)c1ccc(Cn2c(=O)[nH]c3cc(OC)c(OC)cc3c2=O)cc1 (centres undefined)	?	-1%	-14%	?	-11%	13µM*
CCC1CCc2nc3sc(C(=O)Nc4ccc(C)cc4)c(N)c3cc2C1 (centres undefined)	-16%	-5%	3%	18µM*	-2%	13%
Cc1ccc(CCNC(=O)c2ccc3c(c2)nc2n3CCCCC2)cc1	18%	4%	24%	-8%	-19%	?
Cc1ccc(C)c(N2CCN(C(=O)c3ccc4c(c3)c(C)c(C)n4C)CC2)c1	-11%	28%	-4%	-7%	34%	25µM*
Cc1cc(C)c(NC(=O)Cn2c(=O)n(Cc3ccc(C(=O)NCc4ccco4)cc3)c(=O)c3sccc32)c(C)c1	?	-2%	-6%	-6%	?	10µM*
COc1ccc(C)cc1S(=O)(=O)Nc1cccc(-c2ccc(N3CCC(C)CC3)nn2)c1	.	-6%	.	0%	-11%	-10%
CC=C1NC(=O)[C@H]2CSSCCC=C[C@H](CC(=O)N[C@H](C(C)C)C(=O)N2)OC(=O)[C@H](C(C)C)NC1=O	.	-15%	.	.	.	.
Cn1c(CNc2ccc(C(=N)N)cc2)nc2cc(C(=O)N(CCC(=O)O)c3ccccn3)ccc21	.	7%[23.2 µM]	.	.	.	.
CCN(C(=O)C1CCN(S(=O)(=O)c2cc(Br)cc3c2N(C(C)=O)CC3)CC1)c1cccc(C)c1	8.9µM*	4%	?	3%	6%	-7%
CC1CCN(c2nc(-c3ccc(Br)cc3)nc3ccccc23)CC1	8%	i	18%	1%	1%	15%
CCOc1ccc(NC(=O)CN(C)S(=O)(=O)c2ccc3[nH]c4c(c3c2)CCCC4)cc1	17µM*	6%	?	0%	13%	-29%
COc1ccccc1C(=O)CC1(O)C(=O)N(CC(N)=O)c2ccccc21 (centres undefined)	2%	1%	4%	14%	-1%	?
NC(=O)c1ncn([C@@H]2O[C@H](CO)[C@@H](O)[C@@H]2O)c1O	.	1%	.	.	.	.
Cc1ccccc1Nc1c(-c2ccc(N3CCOCC3)cc2)nc2ncccn12	19%	-5%	-2%	4%	13µM*	13µM*
COC(=O)c1nnn(-c2cccc(C)c2)c1C(=O)OC	-15%	-21%	-8%	-8%	-2%	-12%
CC1(C)CC(O)CC(C)(C)N1[O]	.	2%	.	.	.	.
Cc1cccc(NC(c2cccc(Cl)c2)c2ccc3cccnc3c2O)n1 (centres undefined)	?	i	?	?	?	2.5µM*
SMILES	PMP22 txn prim	OvCa metastasis	S16 F2sN tox	pS6 MEF inh	p53null 32C tox	p53null 39C tox
CN(C(=O)c1cccc(Nc2ccc(-c3ccc4c(c3)OCCO4)nn2)c1)C1CCCCC1	.	.	.	.	11µM*	13µM*
Cc1ccccc1Nc1nn2c(=O)c3ccc(C(=O)NCc4ccccc4)cc3nc2s1	?	i	-7%	4%	-15%	23%
COc1ccc(Cl)cc1NC(=O)C1CCN(c2nnc(C)c3c(C)n(-c4ccccc4)nc23)CC1	?	i	-4%	-1%	15%	-6%
Cc1cccc(NC(=O)c2c(NC(=O)C(F)(F)F)sc3c2CCCCC3)c1	10µM*	?	?	-13%	-8%	?
CC(=O)O[C@]1(C(C)=O)CC[C@H]2[C@@H]3C=C(C)C4=CC(=O)CC[C@]4(C)[C@@H]3CC[C@@]21C	.	1%	.	.	.	.
O=C(Nc1ncc(SCCN2CCCC2)s1)[C@]1(c2ccc(S(=O)(=O)C3CC3)cc2)C[C@@H]1C1CCCCC1	.	-5%	.	.	.	.
CCCc1nnc(NC(=O)c2nc(SCC)ncc2Cl)s1	8%	-3%	0%	-5%	-2%	7%
Cc1cc(Nc2cccc(Cl)c2)nc2ccc(NC(=O)c3cncc(Br)c3)cc12	?	i	?	-7%	-18%	20µM*
Cc1cc(C(=O)Nc2sc3c(c2C#N)CCCC3)no1	.	.	.	.	14µM*	11µM*
Cc1cccc(N2CCN(C(=O)Cn3c(C)c4cnn(-c5ccccc5)c(=O)c4c3C)CC2)c1C	12µM*	i	?	5%	19%	7%
CCN(CC)CCCNC(=O)c1ccc(Cn2c(SCc3ccccc3)nc3cccnc32)cc1	-17%	-4%	?	-7%	?	?
CS(=O)(=O)c1oc(-c2ccc(F)cc2)nc1S(=O)(=O)c1ccc(Cl)cc1	4.5µM*	i	5.6µM*	?	?	?
Cc1ccc(C)c(-c2nnc(NC(=O)c3ccc4c(c3)OCCO4)o2)c1	?	i	?	0%	-12%	7.9µM*
O=c1cc(-c2ccccc2)nc2cc(-c3ccc(F)cc3)[nH]n12	-9%	-16%	25µM*	-25%	?	?
